A short description of the assay: T. gondii intracellular growth, IFN-gamma absent, dose response, cell-based (AID 1259420).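 Further: host cells were HeLa; final incubation lasted 72 hours.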 The conditions noted are these: Toxoplasma gondii growth in host cells, no IFN-gamma; at 19.5 µM unless noted.

Here are results for 43 compounds from PubChem BioAssay AID1259420 (Broad Institute, 2018).

Values joined by “and” are separate entries in the source; they are usually repeats but may differ in a detail not shown here. Identical values can stand only once. In all, about 1,000 compounds went through this assay and about 250 (25%) were called active. About 31% were inconclusive and are not listed. A selection follows. Results with a measured potency or affinity are listed apart. A number with no mark means an inactive call. How the calls were made is not given here.

Turning to `COC[C@]12CCC[C@@H]1CN(S(=O)(=O)c1cccc(OC)c1)C2`, the max activity is 17.2%.

On to `CN(C)CCN1CCC2(CCCN(C(=O)C3CCOC3)C2)C1=O` (stereo not drawn), for which the max activity was 31.3%. Then `COCC1CN(C(=O)c2ccccc2F)Cc2cnn(CC3CC3)c21` (stereo not drawn), with -15.3% [at 10 µM]; and `Cc1ccccc1-c1ccc([C@@H]2[C@@H](CO)N3C(=O)CN(C(=O)c4ccncc4)C[C@@H]23)cc1`, with 15% [at 0.16 µM]. Take `COc1ccccc1S(=O)(=O)N1CC[C@H]2[C@H](CO)Nc3ccc(-c4ccc(C#N)cc4)cc3[C@H]21`: the max activity is 19% [at 21 µM]. Then `c1cc(-c2nccn2CCn2ccnc2)ccn1`, with 7.6% [at 0.16 µM]; and `O=C(NCc1ccccc1)c1cc(-c2cnc(N3CCCC3)nc2)cn1CC1CC1`, with -17.4% [at 10 µM]. Then `O=C(Nc1ccccc1)c1ncn2c1CN(CC1CC1)S(=O)(=O)c1ccccc1-2`, with -5.31% [at 1.2 µM]; and `COc1ccccc1C#Cc1ccc([C@H]2[C@@H](CO)N3CCCCN(C(=O)C4CCC4)C[C@H]23)cc1`, with 11% [at 0.16 µM]. Turning to `CN(C)CCOCC12CCCOC1CCN(C(=O)c1cccn1C)C2` (stereo not drawn), the max activity was -18.9% [at 5 µM]. Consider `CC(C)COC1CC2(CCN(C(=O)c3cccn3C)CC2)C1`, for which the max activity was 9.82% [at 0.3 µM].

`CC(C)C#Cc1ccc([C@@H]2[C@@H](CO)N3C(=O)CN(C(=O)NC4CCCC4)C[C@H]23)cc1`: the max activity is -5.34%. Take `COCC(=O)N1CC(=O)N2[C@H](CO)[C@H](c3ccc(C#CC4CC4)cc3)[C@@H]2C1`: the max activity was -9.08% [at 5 µM]. Then `COc1ccc(-c2ccc([C@@H]3[C@@H](CO)N4C(=O)CN(C(=O)C5CC5)C[C@@H]34)cc2)cc1`, with 19.5% [at 21 µM]; and `CN1CCCN(CC2(O)CCNC2)CC1` (stereo not drawn), with 11.3% [at 0.08 µM]; and `Cc1cccc(-c2ccc([C@@H]3[C@@H](CO)N4C(=O)CN(C(=O)c5ccc6c(c5)OCO6)C[C@H]34)cc2)c1`, with -5.13% [at 0.3 µM].

For the compound `CN1c2ccc(C3=CCCCC3)cc2[C@@H]2[C@@H](CCN2C(=O)C2CCOCC2)[C@H]1CO`, the max activity was -17.2% [at 5 µM]. `Cc1cccc(-c2ccc([C@H]3[C@H]4CN(C(=O)c5ccc6c(c5)OCO6)CC(=O)N4[C@H]3CO)cc2)c1`: the max activity was 11.6%. For the compound `COc1ccc(-c2ccc3c(c2)[C@H]2[C@H](CCN2C(=O)Nc2ccccc2OC)[C@H](CO)N3C)cc1`, the max activity was -12.3% [at 0.6 µM]. `N#Cc1ccc(-c2ccc3c(c2)[C@H]2[C@H](CCN2C(=O)C2CCCCC2)[C@@H](CO)N3)cc1`: the max activity is -26.1% [at 5 µM].

For the compound `N#Cc1ccc(-c2ccc3c(c2)[C@@H]2[C@@H](CCN2C(=O)C2CCCCC2)[C@@H](CO)N3)cc1`, the max activity is 24.3%. The figure for `CCc1cnc(N2CCc3cc(C(=O)NCC4CC4)c(N(C)C)nc3CC2)nc1` is 11.8% [at 0.6 µM]; for `CO[C@@H]1CCN(S(=O)(=O)N(C)C)C[C@@H]1Cc1cccc(C)c1` it is -8.52% [at 10 µM]; for `CCCCOCCOCCOCc1cc2c(cc1CCC)OCO2` it is -10.5% [at 10 µM]. As to `Cc1nc(N2CCCC2)nc2c1CCN(C(=O)c1ccoc1C)CC2`, the max activity is -19.1% [at 10 µM]. Then `Cc1cc2nc(CN3CCCC(CCc4ccc(F)cc4F)C3)cc(=O)n2[nH]1` (stereo not drawn), with 5.72%; and `O=C(Nc1ccc(F)cc1)N1CC(=O)N2[C@H](CO)[C@@H](c3ccc(-c4cccc(F)c4)cc3)[C@@H]2C1`, with -6.88%; and `O=C(c1cnccn1)N1CC(=O)N2[C@H](C1)[C@H](c1ccc(-c3cccc(F)c3)cc1)[C@@H]2CO`, with -9.23% [at 0.16 µM]. The figure for `Cc1ccc(-c2ccc([C@H]3[C@H]4CN(C(=O)NC(C)C)CC(=O)N4[C@H]3CO)cc2)cc1` is -10.6% [at 0.6 µM]. On to `O=C(Nc1ccc(F)cc1)N1CC(=O)N2[C@H](CO)[C@@H](c3ccc(-c4cccc(F)c4)cc3)[C@H]2C1`, for which the max activity is 13.4%. Then `O=C(c1cnccn1)N1CC(=O)N2[C@H](CO)[C@H](c3ccc(-c4cccc(F)c4)cc3)[C@@H]2C1`, with -10.6% [at 0.3 µM]; and `O=C(c1cnccn1)N1CC(=O)N2[C@H](C1)[C@@H](c1ccc(-c3cccc(F)c3)cc1)[C@@H]2CO`, with 25.6%. Take `C/C=C/c1ccc([C@H]2[C@@H](CO)N3C(=O)CN(C(=O)Nc4ccc(F)cc4)C[C@@H]23)cc1`: the max activity is -13% [at 0.16 µM]. Turning to `O=C(c1cnccn1)N1CC(=O)N2[C@H](CO)[C@H](c3ccc(-c4cccc(F)c4)cc3)[C@H]2C1`, the max activity was 15.4% and 19.8%. On to `CC1CCCCN1C(=O)c1ccnn1-c1ccc2ccc(-c3ccccc3)cn12` (stereo not drawn), for which the max activity is -6.05% [at 5 µM]. The figure for `CC(=O)O[C@@H]1CC2C(C)(CC[C@H](O)C2(C)C)C2CC[C@]3(C)C(=CC(=O)O[C@H]3c3ccoc3)C21C` (stereo partly drawn) is -5.91% [at 10 µM].

For the compound `CC(C)n1cnc2c(NCC3CC3)nc(C3CCN(C(=O)c4cccc(F)c4F)CC3)cc21`, the max activity is 5.98% [at 1.2 µM].

In the case of `Cc1ccccc1-c1ccc(C2[C@@H]3CN(Cc4cocn4)C[C@H]2N3)cc1` (stereo partly drawn), the max activity is 20.2%.

`COCC1COCCC12CCN(C(=O)c1ccc(C)nc1)CC2` (stereo not drawn): the max activity was 6.91% [at 2.6 µM].

`CCCN(C/C=C/I)C1CCc2cccc(O)c2C1` (stereo not drawn): the max activity is 15.1%. Then `CC(C)NC(=O)N1CC(=O)N2[C@@H](CO)[C@H](c3ccc(/C=C/c4ccccc4)cc3)[C@@H]2C1`, with -13.4% [at 0.16 µM].

`O=C(C1CCOCC1)N1CC(=O)N2[C@H](C1)[C@H](c1ccc(/C=C/c3ccccc3)cc1)[C@@H]2CO`: the max activity was -15.6% [at 2.6 µM].

Regarding `CC1=NN(C2CCS(=O)(=O)C2)C(=O)C1(Sc1ccccc1)Sc1ccccc1` (stereo not drawn), the max activity was 14.4% [at 10 µM].
